The values below come from PubChem BioAssay (NCATS).

Records with an inconclusive call do not appear. The source made the active and inactive calls. Calls come from the whole dose curve; as a rule, active = well fitted inhibition curve with a large enough effect; inconclusive = small, poorly fitted or top-dose-only effect; inactive = flat fitted curve, though single readings scatter.

What all share (assay): qHTS profiling for inhibitors of Plasmodium falciparum proliferation (AID 504749); note: nearly all actives have a fitted effect of over 60% in size
What all share (settings): P. falciparum in erythrocytes, SYBR Green DNA, 72 h; series mostly up to 28.7 µM

One assay concerns CP268. In short, it runs like this: (§1)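 Infected RBCs, 0.3% parasitemia/2.5% Hct final; cpd 72 h, 37 C, 5% CO2; lysis buffer with saponin/triton/SYBR Green I, o/n RT dark; FI 485/535; norm. to artemisinin (0.29 uM) and DMSO.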
The test system of a further assay is CP269. In short, it runs like this: as §1
The test system of another assay is CP286. The gist of the method: as §1
Another assay relates to CP291. In short, it runs like this: as §1
The test system of the next assay is CP305. In short, it runs like this:
as §1

The next assay relates to CP315. The gist of the method:
as §1

The subject of a further assay is CP325. In short, it runs like this:
as §1

A further assay deals with CP329. In short, it runs like this: as §1
Another assay has as its system CP335. The gist of the method: as §1
Another assay concerns DFO2036. The gist of the method:
as §1

The subject of a further assay is DIV14. In short, it runs like this: as §1
The next assay concerns DIV17. In short, it runs like this: as §1
Another assay relates to DIV30. The gist of the method: as §1
Another assay has as its system Dd2. The gist of the method: as §1
The test system of a further assay is ECU. The gist of the method:
as §1

Another assay has as its system FAB9. In short, it runs like this: as §1
The next assay relates to GB4. In short, it runs like this:
as §1

The next assay deals with HB3. The gist of the method: as §1
Another assay concerns ICS. In short, it runs like this:
as §1

For another assay, the system named is CP297. In short, it runs like this: as §1
Potency is the fitted concentration of half-maximal effect.

Consider `Nc1ncnc2c1ncn2[C@@H]1O[C@H](CO)[C@@H](O)[C@H]1O`, for which the Potency result with CP268, in the assay on CP269, in the assay with CP286, in the assay on CP291, with CP305 and in the assay on CP315 was “inactive” throughout. The Potency entry in the assay with CP325, in the assay on CP329, in the assay on CP335, with DFO2036, in the assay with DIV14 and in the assay on DIV17 was “inactive” each time. Moreover, the Potency result in the assay with DIV30, in the assay with Dd2, in the assay with ECU, in the assay with FAB9, in the assay with GB4 and with HB3 was “inactive” throughout. Further, the Potency entry with ICS was “inactive”.
On to `O=C(Oc1ccccc1C(=O)O)c1ccccc1O`, for which the Potency result in the assay on CP268, in the assay with CP269, with CP286, in the assay on CP291, with CP297 and in the assay on CP305 was “inactive” each time. In addition, the Potency result in the assay with CP315, in the assay with CP325, in the assay with CP329, in the assay with CP335, in the assay with DFO2036 and in the assay on DIV14 was “inactive” each time. The Potency entry in the assay on DIV17, with DIV30, in the assay with Dd2, with ECU, in the assay with FAB9 and with GB4 was “inactive” in each case. Further, the Potency entry in the assay with HB3 and in the assay on ICS was “inactive” throughout.
For `CCCCc1ncc(/C=C(\Cc2cccs2)C(=O)O)n1Cc1ccc(C(=O)O)cc1`, the Potency result with CP268, with CP269, with CP286, in the assay with CP291, in the assay with CP297 and with CP305 was “inactive” in each case. Also, the Potency result with CP315, with CP325, in the assay on CP329, in the assay with CP335, in the assay on DFO2036 and with DIV14 was “inactive” in each case. Further, the Potency result in the assay on DIV17, with DIV30, with Dd2, in the assay on ECU, with FAB9 and in the assay with GB4 was “inactive” in each case. Besides, the Potency result in the assay with HB3 and in the assay with ICS was “inactive” throughout.
Consider `C[C@]12C[C@H](O)[C@H]3[C@@H](CCC4=CC(=O)CC[C@@]43C)[C@@H]1CC[C@@H]2C(=O)CO`, for which the Potency result in the assay on CP268, in the assay on CP269, in the assay on CP286, in the assay with CP291, in the assay with CP297 and with CP305 was “inactive” throughout. Besides, the Potency entry in the assay on CP315, in the assay with CP325, with CP329, in the assay with CP335, in the assay with DIV14 and with DIV17 was “inactive” in each case. Besides, the Potency result in the assay on DIV30, in the assay with GB4 and in the assay on ICS was “inactive” in each case.
As for `CC(C)(C)C(=O)NCCCC(=O)O`, the Potency result with CP268, in the assay on CP269, in the assay on CP286, in the assay with CP297, in the assay with CP305 and with CP315 was “inactive” in each case. Moreover, the Potency entry in the assay on CP325, in the assay on CP329, in the assay with CP335, in the assay on DFO2036, in the assay with DIV14 and with DIV17 was “inactive” in each case. For the same compound, the Potency result in the assay on DIV30, in the assay on Dd2, in the assay with ECU, with FAB9, in the assay with GB4 and with HB3 was “inactive” throughout. Moreover, in the assay on ICS, the Potency entry is “inactive”. Besides, in the assay with CP291, the Potency is 12000 nM (active).
In the case of `COc1cc(C)c(Cc2cnc(N)nc2N)cc1OC`, the Potency entry in the assay with CP268, in the assay with CP269, in the assay on CP286, in the assay with CP291, in the assay on CP297 and with CP305 was “inactive” each time. Moreover, the Potency result in the assay on CP315, with CP325, in the assay with CP329, with CP335, in the assay with DFO2036 and in the assay with DIV14 was “inactive” in each case. The Potency entry in the assay with DIV17, with DIV30, in the assay with Dd2 and in the assay on ICS was “inactive” each time. Moreover, the Potency in the assay with ECU was 5010 nM (active); in the assay on FAB9, 5620 nM (active); in the assay with GB4 it was 3790 nM (active).
Consider `COC(=O)C1=C(C)NC(C)=C(C(=O)OC)C1c1ccccc1[N+](=O)[O-]`, for which the Potency result in the assay with CP268, in the assay with CP269, in the assay with CP286, in the assay with CP291, in the assay on CP297 and in the assay with CP305 was “inactive” throughout. Moreover, the Potency result in the assay with CP315, with CP325, in the assay with CP329, in the assay on CP335, in the assay with DFO2036 and in the assay with DIV14 was “inactive” throughout. For the same compound, the Potency result with DIV30, in the assay with Dd2, with ECU, in the assay with FAB9, in the assay on GB4 and in the assay on HB3 was “inactive” each time.
As for `O=C(O)c1ccccn1`, the Potency entry with CP268, in the assay with CP269, in the assay on CP286, in the assay with CP291, in the assay on CP297 and in the assay with CP305 was “inactive” each time. The Potency result in the assay with CP315, with CP325, with CP329, in the assay with DFO2036, in the assay with DIV17 and with DIV30 was “inactive” throughout. Further, the Potency result in the assay on Dd2, in the assay with ECU, in the assay on FAB9, with GB4, in the assay with HB3 and with ICS was “inactive” in each case.
Take `CCCCN(CCCC)CC(O)c1cc(Cl)cc2c1-c1ccc(Cl)cc1/C2=C/c1ccc(Cl)cc1` (configuration not stated): the Potency with CP268 was 135 nM (active); in the assay with CP269, 37.9 nM (active); in the assay on CP286, 31.6 nM (active); in the assay with CP291, 37.9 nM (active); in the assay with CP297, 33.8 nM (active); with CP305, 107 nM (active). Also, the Potency is 53.6 nM (active) with CP315; 42.6 nM (active) with CP325; 47.8 nM (active) with CP329; 23.9 nM (active) in the assay on CP335; 12.6 nM (active) with DFO2036; 13.5 nM (active) in the assay with DIV17. Moreover, the Potency in the assay with DIV30 is 6.7 nM (active); in the assay with Dd2, 8.9 nM (active); with ECU it was 5.6 nM (active); with FAB9, 316 nM (active); in the assay with HB3, 14.1 nM (active); with ICS it was 1.4 nM (active).
